The text below walks through data of PubChem BioAssay (NCATS).

Each structure is given as a SMILES string. Where “and” joins values, the source holds several entries; their conditions need not be identical. Identical values can stand only once. Results filed as inconclusive are left out. Calls of active or inactive are those of the source. Unless noted, the call rests on the fitted dose curve; in most records, active means well fitted curve in the direction sought with a large enough effect; inconclusive means small, poorly fitted or top-dose-only effect, or another doubt; inactive means no such curve, though single readings can be large; an effect the other way counts as inactive or inconclusive.

A short description of test [1]: qHTS Assay for Lipid Storage Modulators (AID 1519; calls by dose curve; on activity change, negative = inhibition: on the % scale 0 is the no-effect control and ±100 the full control effect). As to conditions: Drosophila S3 cells, BODIPY lipid droplet/cell ratio, laser cytometry, cells loaded with oleic acid. The essentials:
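Cells seeded at 5,000 per well were treated with compounds over a concentration series and loaded with oleic acid (400 uM, as added). Lipid droplet fluorescence (488 nm excitation, 500-530 nm channel) was read by laser-scanning cytometry and normalized to 20 uM Triacsin C.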
A general note: qHTS replaces the single test concentration by a dilution series.

In test [2] the target is Ubiquitin carboxyl-terminal hydrolase 1 (Homo sapiens) (UniProt O94782). The experiment in a line: Inhibitors of USP1/UAF1: Pilot qHTS (AID 504865).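 Further: rhodamine fluorescence freed from ubiquitin-rhodamine substrate followed over time; top concentration of the series differs between compounds; on the % scale 0 is the no-effect control and ±100 the full control effect; nearly all actives have a fitted effect of over 35% in size.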 The settings on record: purified USP1/UAF1, Ub-rhodamine cleavage fluorescence; series mostly up to 114 µM. In a few lines:
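Kinetic fluorescence assay: 1nM USP1/UAF1, 15 min compound preincubation, then 150nM Ub-Rho; 480/540 nm.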

In test [3] the target is Cytochrome P450 3A4 (Homo sapiens) (UniProt P08684). The experiment in a line: qHTS Assay for Inhibitors and Substrates of Cytochrome P450 3A4 (AID 884). Further: nearly all actives have a fitted effect of over 50% in size. Further: potency means the concentration at half of the fitted maximal effect. On activity change, negative = inhibition: on the % scale 0 is the no-effect control and ±100 the full control effect. The settings on record: recombinant CYP3A4, Luciferin-PPXE luminescence; series mostly up to 57.1 µM. The essentials: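 Luminescent readout of luciferin produced by CYP3A4 (20 nM) dealkylation of Luciferin-PPXE, 25 uM (its KM). NADPH-driven reaction ran 60 min at RT after 10 min compound preincubation; data scaled to 57 uM ketoconazole as 100% inhibition.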

Test [4] in a line: Stat Signaling Pathway (AID 446; active means well fitted curve in either direction with a large enough effect, not every such curve was filed as active;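 further: ME-180 cervical cancer cells given 40 pM IL-6 alongside compound; SIE-controlled beta-lactamase reporter measured as 460/530 nm FRET emission ratio; on the % scale 0 is the no-effect control and ±100 the full control effect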). The settings on record: ME-180 (cervical carcinoma) SIE beta-lactamase reporter, IL-6 stimulated, 5 h; series mostly up to 17.2 µM. In a few lines: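 Emission at 460 and 530 nm (excitation 405 nm) reports SIE-controlled beta-lactamase in ME-180 cells. Cells received compound with 40 pM IL-6 for 5 hrs at 37 C; data scaled between 300 pM IL-6 and 125 nM JAK-inhibitor controls.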

The target in test [5] is Glucocorticoid receptor (Homo sapiens) (UniProt P04150). The experiment in a line: GR-GFP Redistribution (AID 450;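 active means compounds whose dose series gives a full or clear partial fitted curve of increased nuclear translocation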; further: potency means the concentration at half of the fitted maximal effect). The settings on record: U2OS GR-GFP nuclear translocation, laser cytometry, 2 h.
For test [6] the target is unchanged. The experiment in a line: GR-EFC Redistribution (AID 451; calls by dose curve; further: potency means the concentration at half of the fitted maximal effect). The settings on record: CHO-K1 GR-EFC translocation, beta-gal luminescence, 2 h. The essentials:
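CHO-K1 cells stably expressing nuclear-localized β-gal enzyme acceptor and GR fused C-terminally to the enzyme donor fragment; ligand-driven nuclear translocation restores β-gal by complementation. Compounds titrated up to 46 uM final, 2 h at 37 °C; luminescence read.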

Test [7] concerns the target Mitogen-activated protein kinase 10 (Mus musculus) (UniProt Q61831). The experiment in a line: JNK3 AlphaScreen Assay (AID 530; active means well fitted curve in either direction with a large enough effect, not every such curve was filed as active;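 further: kinase came from lysate of stimulated human HepG2 cells; signal reports phosphorylation of biotinylated GST-cJun 1-79 at Ser73 with 10 µM ATP; on the % scale 0 is the no-effect control and ±100 the full control effect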). As to conditions: JNK3 lysate, c-Jun phosphorylation; series mostly up to 57.1 µM. The essentials:
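Biotinylated GST-cJun(1-79) served as substrate for JNK3 in HepG2 lysates stimulated with IL-1beta and TNF-alpha. ATP was 10 uM final, pH 7.6. Ser73 phosphorylation was quantified by AlphaScreen (680 nm excitation).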

The target in test [8] is Cytochrome P450 3A4 (Homo sapiens) (UniProt P08684). In words: qHTS Assay for Activators of Cytochrome P450 3A4 (AID 885). Further: nearly all actives have a fitted effect of over 65% in size. As to conditions: recombinant CYP3A4, Luciferin-PPXE luminescence, 60 min; series mostly up to 57.1 µM. The essentials:
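Activators are scored by enhanced luminescence from CYP3A4 conversion of luciferin-PPXE (25uM, equal to KM) to luciferin, after 60 min at RT with an NADPH-regenerating system.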

Test [9] is described as follows: Confirmation and Secondary Assay for Modulators of Hemoglobin Beta Chain Splicing at IVS2 705 locus (AID 930). Further: % of control where 0% means no effect. As to conditions: HeLa EGFP-705 splicing reporter, GFP fluorescence, 48 h; series mostly up to 46.1 µM. The essentials: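 HeLa cells stably carrying EGFP interrupted by mutant beta-globin IVS2-705 intron (CMV-driven) were seeded at 500 cells/well, treated next day with compound for 2 days at 37C; corrected splicing restores EGFP, read as total peak GFP intensity per well.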

Test [10] has as its target Luciferin 4-monooxygenase (Photinus pyralis) (UniProt P08659). In words: Biochemical firefly luciferase enzyme assay for NPC (AID 624030).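 Further: purified P. pyralis luciferase at 10 nM with luciferin and ATP substrate; 0% = DMSO and -100% = full luciferase inhibition by PTC124 control; nearly all actives have a fitted effect of over 70% in size.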 The settings on record: purified P. pyralis luciferase, luminescence, 5 min; series mostly up to 58.6 µM. In a few lines: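 Counter-screen for direct inhibition of the luciferase enzyme by approved-drug library compounds, run at 10 nM enzyme in 50 mM Tris acetate (final). Luminescence was read within 5 min of enzyme-buffer addition and normalized to PTC124 versus DMSO (0%).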

Test [11] is described as follows: qHTS profiling for inhibitors of Plasmodium falciparum proliferation (AID 504749). Further: potency means the concentration at half of the fitted maximal effect; nearly all actives have a fitted effect of over 60% in size. The settings on record: P. falciparum in erythrocytes, SYBR Green DNA, 72 h. In a few lines: (§1)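 Fluorescence of SYBR Green-bound parasite DNA, read at 485/535 nm, served as the growth measure. Infected erythrocytes were cultured with compound 72 h; artemisinin (0.29 uM) and DMSO wells defined the normalization range.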

The test system of a further test is ATS189. The test is described as above. The settings on record: P. falciparum in erythrocytes, SYBR Green DNA, 72 h; series mostly up to 28.7 µM. In a few lines: as §1
A further test has as its system DFO2036. Described as above. As to conditions: P. falciparum in erythrocytes, SYBR Green DNA, 72 h; series mostly up to 28.7 µM. In a few lines:
as §1

Test [12] has as its target Cytochrome P450 1A2 (Homo sapiens) (UniProt P05177). The experiment in a line: p450-cyp1a2 (AID 410; calls by dose curve;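 further: -100% = full effect of reference inhibitor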). The settings on record: recombinant CYP1A2, luciferin-ME demethylation, luminescence; series mostly up to 25.6 µM. The essentials:
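Read-out is luminescence from luciferin produced by CYP1A2 demethylation of Luciferin-ME (100uM, at Km). Detection reagent stopped the 60 min NADPH-dependent reaction; signals were normalized to 57 uM furafylline.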

Test [13] concerns the target 3',5'-cyclic-AMP phosphodiesterase 4B (Homo sapiens) (UniProt Q07343). In words: qHTS Assay for Inhibitors of PDE-IV (AID 607; active means well fitted activation curve with a large enough effect in the main read-out, with a control signal flat, not every such curve was filed as active; further: % of control where 0% means no effect). As to conditions: HEK293 ACTOne CNG channel cells, membrane potential fluorescence; series mostly up to 22.9 µM. In a few lines: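 The readout is membrane depolarisation from a cAMP-sensing CNG channel, detected with a potential dye at ex 535/em 590. Cells were HEK293-derived (endogenous PDE-IV) at 1000 cells/well, titrated up to 22.9 uM final.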

[14] abbreviates: measured here: cell count channel max response.
[15] abbreviates: measured here: lipid channel max response.

Cytochrome P450 3A4 (Homo sapiens), sequence (P08684 whole entry, looked up): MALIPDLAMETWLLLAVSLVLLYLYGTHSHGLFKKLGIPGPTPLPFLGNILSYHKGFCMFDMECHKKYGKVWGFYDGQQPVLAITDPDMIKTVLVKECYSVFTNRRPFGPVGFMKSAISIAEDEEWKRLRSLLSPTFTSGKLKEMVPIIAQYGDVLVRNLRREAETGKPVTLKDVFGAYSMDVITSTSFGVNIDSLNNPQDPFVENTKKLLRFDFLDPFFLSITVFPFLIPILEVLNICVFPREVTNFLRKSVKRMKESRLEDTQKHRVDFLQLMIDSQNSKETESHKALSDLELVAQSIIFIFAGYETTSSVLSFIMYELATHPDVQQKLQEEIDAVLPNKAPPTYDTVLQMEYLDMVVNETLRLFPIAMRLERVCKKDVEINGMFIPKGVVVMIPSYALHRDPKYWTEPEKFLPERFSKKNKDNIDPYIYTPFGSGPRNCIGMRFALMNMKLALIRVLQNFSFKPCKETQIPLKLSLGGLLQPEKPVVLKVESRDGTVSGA
Ubiquitin carboxyl-terminal hydrolase 1 (Homo sapiens), sequence (O94782 whole entry, looked up): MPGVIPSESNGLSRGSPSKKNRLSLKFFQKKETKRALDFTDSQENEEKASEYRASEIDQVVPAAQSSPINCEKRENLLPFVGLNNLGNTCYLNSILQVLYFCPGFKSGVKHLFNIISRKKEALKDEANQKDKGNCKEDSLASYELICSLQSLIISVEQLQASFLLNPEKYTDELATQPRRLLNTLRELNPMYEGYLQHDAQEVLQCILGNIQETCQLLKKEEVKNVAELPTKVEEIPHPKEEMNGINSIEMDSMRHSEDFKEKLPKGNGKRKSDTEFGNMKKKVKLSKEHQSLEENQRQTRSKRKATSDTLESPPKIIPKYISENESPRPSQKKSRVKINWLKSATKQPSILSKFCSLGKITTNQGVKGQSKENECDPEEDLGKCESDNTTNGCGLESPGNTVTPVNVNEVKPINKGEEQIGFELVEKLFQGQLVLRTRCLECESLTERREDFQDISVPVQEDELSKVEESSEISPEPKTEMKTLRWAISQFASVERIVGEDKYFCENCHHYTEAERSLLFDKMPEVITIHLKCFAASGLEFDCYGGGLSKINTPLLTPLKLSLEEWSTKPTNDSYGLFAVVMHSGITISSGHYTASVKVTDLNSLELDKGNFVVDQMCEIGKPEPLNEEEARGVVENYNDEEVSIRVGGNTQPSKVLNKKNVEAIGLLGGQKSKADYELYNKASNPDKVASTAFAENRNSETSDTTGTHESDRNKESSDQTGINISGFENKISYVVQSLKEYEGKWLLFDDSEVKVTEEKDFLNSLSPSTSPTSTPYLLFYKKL
Glucocorticoid receptor (Homo sapiens), sequence (P04150 whole entry, looked up): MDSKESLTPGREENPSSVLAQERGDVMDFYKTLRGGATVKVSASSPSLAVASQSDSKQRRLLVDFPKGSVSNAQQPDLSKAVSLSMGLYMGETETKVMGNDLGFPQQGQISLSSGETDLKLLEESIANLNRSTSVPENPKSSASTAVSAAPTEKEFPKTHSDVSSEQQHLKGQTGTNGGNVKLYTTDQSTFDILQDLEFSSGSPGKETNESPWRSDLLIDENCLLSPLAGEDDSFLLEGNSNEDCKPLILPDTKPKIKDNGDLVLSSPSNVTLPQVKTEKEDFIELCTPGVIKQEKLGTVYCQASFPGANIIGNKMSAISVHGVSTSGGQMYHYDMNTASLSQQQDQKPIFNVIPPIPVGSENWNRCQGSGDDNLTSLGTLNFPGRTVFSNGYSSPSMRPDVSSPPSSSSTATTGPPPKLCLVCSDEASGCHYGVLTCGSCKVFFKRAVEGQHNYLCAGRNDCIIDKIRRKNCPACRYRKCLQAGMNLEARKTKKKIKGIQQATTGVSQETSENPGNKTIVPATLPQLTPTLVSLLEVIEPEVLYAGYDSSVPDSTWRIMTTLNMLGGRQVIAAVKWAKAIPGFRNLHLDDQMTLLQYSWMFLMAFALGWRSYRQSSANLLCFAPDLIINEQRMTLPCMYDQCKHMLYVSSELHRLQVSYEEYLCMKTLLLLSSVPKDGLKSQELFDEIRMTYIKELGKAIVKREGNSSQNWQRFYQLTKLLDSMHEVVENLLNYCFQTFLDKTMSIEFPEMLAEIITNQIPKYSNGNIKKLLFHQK
3',5'-cyclic-AMP phosphodiesterase 4B (Homo sapiens), sequence (Q07343 whole entry, looked up): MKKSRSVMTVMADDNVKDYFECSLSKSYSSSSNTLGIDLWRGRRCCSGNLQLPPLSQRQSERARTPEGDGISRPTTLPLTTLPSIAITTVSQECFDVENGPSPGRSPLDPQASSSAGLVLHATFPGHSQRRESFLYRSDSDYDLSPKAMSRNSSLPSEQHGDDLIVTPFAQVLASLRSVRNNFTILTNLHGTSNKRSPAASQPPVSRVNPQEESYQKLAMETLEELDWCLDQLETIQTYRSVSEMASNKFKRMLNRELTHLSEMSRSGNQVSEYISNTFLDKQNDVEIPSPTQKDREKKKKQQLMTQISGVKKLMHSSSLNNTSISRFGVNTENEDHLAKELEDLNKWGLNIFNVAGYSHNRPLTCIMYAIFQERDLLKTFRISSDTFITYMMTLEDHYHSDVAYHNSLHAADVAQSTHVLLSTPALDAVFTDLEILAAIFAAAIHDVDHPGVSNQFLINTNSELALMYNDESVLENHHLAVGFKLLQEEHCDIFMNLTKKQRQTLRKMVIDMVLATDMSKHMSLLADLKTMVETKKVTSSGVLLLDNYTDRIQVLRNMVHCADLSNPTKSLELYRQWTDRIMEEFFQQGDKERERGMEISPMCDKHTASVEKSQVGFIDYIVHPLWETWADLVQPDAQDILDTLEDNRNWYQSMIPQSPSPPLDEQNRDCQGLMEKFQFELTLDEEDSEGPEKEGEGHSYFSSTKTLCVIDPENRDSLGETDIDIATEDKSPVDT
Luciferin 4-monooxygenase (Photinus pyralis), sequence (P08659 whole entry, looked up): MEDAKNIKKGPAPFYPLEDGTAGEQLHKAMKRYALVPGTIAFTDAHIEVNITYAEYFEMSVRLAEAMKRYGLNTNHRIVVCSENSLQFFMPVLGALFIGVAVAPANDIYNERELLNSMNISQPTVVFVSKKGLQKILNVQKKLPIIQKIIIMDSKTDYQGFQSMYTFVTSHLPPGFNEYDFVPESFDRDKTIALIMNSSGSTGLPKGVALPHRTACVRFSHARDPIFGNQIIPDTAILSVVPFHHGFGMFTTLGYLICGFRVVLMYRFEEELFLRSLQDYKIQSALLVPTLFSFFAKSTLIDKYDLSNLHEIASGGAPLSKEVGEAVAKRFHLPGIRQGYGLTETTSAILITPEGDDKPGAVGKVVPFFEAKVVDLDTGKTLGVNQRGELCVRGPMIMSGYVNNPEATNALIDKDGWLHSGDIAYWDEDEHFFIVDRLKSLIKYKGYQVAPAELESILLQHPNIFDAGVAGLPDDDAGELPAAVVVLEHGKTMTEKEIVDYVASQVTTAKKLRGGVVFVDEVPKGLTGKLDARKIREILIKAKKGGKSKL
Cytochrome P450 1A2 (Homo sapiens), sequence (P05177 whole entry, looked up): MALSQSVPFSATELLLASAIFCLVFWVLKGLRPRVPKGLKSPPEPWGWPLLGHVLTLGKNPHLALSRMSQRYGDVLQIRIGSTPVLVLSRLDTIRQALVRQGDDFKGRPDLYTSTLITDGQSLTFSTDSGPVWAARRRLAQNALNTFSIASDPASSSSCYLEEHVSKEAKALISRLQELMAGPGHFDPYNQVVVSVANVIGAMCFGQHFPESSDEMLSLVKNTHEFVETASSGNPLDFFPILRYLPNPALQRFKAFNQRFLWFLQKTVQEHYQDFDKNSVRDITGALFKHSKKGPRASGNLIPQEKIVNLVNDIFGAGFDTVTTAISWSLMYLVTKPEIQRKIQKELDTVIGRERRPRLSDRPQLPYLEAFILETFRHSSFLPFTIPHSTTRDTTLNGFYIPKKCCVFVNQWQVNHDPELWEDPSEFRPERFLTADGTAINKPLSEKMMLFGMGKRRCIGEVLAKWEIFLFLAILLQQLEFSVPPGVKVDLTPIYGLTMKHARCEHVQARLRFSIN

As for `COc1cc(C2c3cc4c(cc3C(O)[C@H]3COC(=O)C23)OCO4)cc(OC)c1OC` (some centres undefined), the activity change, negative = inhibition in test [1] (at 57.5 µM (top of the series)) is 6.7% (inactive) and 5.22% (inactive). In addition, the max response in test [1] (setting [14]) was -4.29% and 22%; in [1] (setting [15]), 2.15% and 29.3%. Moreover, the Potency result in test [2] is “inactive”.

Take `CC1CC[C@@]2(NC1)O[C@@H]1C[C@H]3C4CC=C5C[C@@H](O)CC[C@]5(C)C4CC[C@]3(C)[C@H]1[C@@H]2C` (some centres undefined): the Potency entry in test [3] and in test [2] was “inactive” throughout. In addition, in [1] (at 57.5 µM (top of the series)), the activity change, negative = inhibition is 7.46% (inactive). In addition, the values for the max response in [1] (setting [14]) and in test [1] (setting [15]) were -0.557% and 6.71%, respectively.

For the molecule `C[C@@]12CC[C@H]3[C@@H](CC[C@]4(O)C[C@H](O)CC[C@@]34C=O)[C@]1(O)CC[C@@H]2C1=CC(=O)OC1`, the result in test [4] and in [7] was inactive. Moreover, the Potency in test [5] and in test [6] was > 20.6 µM (inactive) throughout. Further, in test [1] (at 25.7 µM (top of the series)), the activity change, negative = inhibition was -0.542% (inactive). Moreover, the max response in test [1] (setting [14]) is 6.59%; in test [1] (setting [15]), 6.37%. In addition, the Potency entry in test [2] was “inactive”.

Turning to `C=CC1CN2CCC1CC2C(OC(=O)OCC)c1ccnc2ccc(OC)cc12` (centres undefined), the Potency was 7.94 µM (active) in test [3]; 1.58 µM (active) in test [11] (parasite line A); 2.24 µM (active) in test [11] (parasite line B); 5.62 µM (active) in the test on ATS189; 6.31 µM (active) in the test with DFO2036. Also, the Potency result in test [8], in [9], in test [2] and in test [10] was “inactive” in each case. Besides, the activity change, negative = inhibition in test [1] (at 57.5 µM (top of the series)) is 5.87% (inactive). Also, the max response in test [1] (setting [14]) is 0.936%; in [1] (setting [15]) it was 9.58%.

For the molecule `C[C@@H]1O[C@H](O[C@@H]2CC[C@@]3(C=O)[C@H]4CC[C@@]5(C)[C@@H](C6=CC(=O)OC6)CC[C@@]5(O)[C@@H]4CC[C@]3(O)C2)C[C@H](O)[C@@H]1O`, the Potency entry in test [12], in test [13], in test [8] and in test [2] was “inactive” in each case. Also, the Potency in test [5] and in test [6] was > 20.6 µM (inactive) in each case. Further, the result in [7] was inactive. In addition, the activity change, negative = inhibition in [1] (at 25.7 µM (top of the series)) was -0.93% (inactive). Moreover, the max response in [1] (setting [14]) is -14.4%; in test [1] (setting [15]), -15.6%.
